# Measured values: PubChem BioAssay (NCI)
# This is part of a sample that, as a whole, favours compounds with a hit. Of some 83,000 tested, about 20% had one in any assay.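 96-well plates, one dose, 48 hours. Percent growth reported; active if below 10.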 Unmarked numbers belong to inactive results. The source made the active and inactive calls.
# Columns and labels:
# Assay in all cases: NCI-60 one-dose screen, 48 h (100 = growth as untreated, 0 = no growth, -100 = all killed)
# Details in all cases: 10 µM unless noted
# HCT-15 colon = system: HCT-15 colon
# HT29 colon = system: HT29 colon
# SNB-75 CNS = system: SNB-75 CNS
# SNB-19 CNS = system: SNB-19 CNS
# U251 CNS = system: U251 CNS
# PC-3 prostate = system: PC-3 prostate
# SK-MEL-5 melanoma = system: SK-MEL-5 melanoma
# UACC-62 melanoma = system: UACC-62 melanoma
# LOX IMVI melanoma = system: LOX IMVI melanoma
# SK-MEL-28 melanoma = system: SK-MEL-28 melanoma
# SK-MEL-2 melanoma = system: SK-MEL-2 melanoma
# EKVX NSCLC = system: EKVX NSCLC
# SN12C renal = system: SN12C renal
# UO-31 renal = system: UO-31 renal
# TK-10 renal = system: TK-10 renal
# ACHN renal = system: ACHN renal
# CAKI-1 renal = system: CAKI-1 renal
# A498 renal = system: A498 renal
# CCRF-CEM leukemia = system: CCRF-CEM leukemia
# MOLT-4 leukemia = system: MOLT-4 leukemia
SMILES,growth (HCT-15 colon),growth (HT29 colon),growth (SNB-75 CNS),growth (SNB-19 CNS),growth (U251 CNS),growth (PC-3 prostate),growth (SK-MEL-5 melanoma),growth (UACC-62 melanoma),growth (LOX IMVI melanoma),growth (SK-MEL-28 melanoma),growth (SK-MEL-2 melanoma),growth (EKVX NSCLC),growth (SN12C renal),growth (UO-31 renal),growth (TK-10 renal),growth (ACHN renal),growth (CAKI-1 renal),growth (A498 renal),growth (CCRF-CEM leukemia),growth (MOLT-4 leukemia)
COc1cnc2c(c1)C(=O)c1c-2n(CCCN2CCN(C)CC2)c(=O)c2cc([N+](=O)[O-])ccc12,-61.2% (active),-79.4% (active),-93.2% (active),-20.6% (active),-81.2% (active),4.16% (active),-97.5% (active),-77.9% (active),-90.7% (active),-80.6% (active),-14.2% (active),-43.8% (active),-57.7% (active),-86.6% (active),-89.7% (active),-94.5% (active),-91.4% (active),-95.9% (active),-27.3% (active),-23.2% (active)
CC/C=C\C[C@H](O)C/C=C1/C(=O)C=C[C@@H]1C/C=C\CCCC(=O)NC(C)C,-33.9% (active),-29.6% (active),68%,31.8%,2.26% (active),16.4%,-69.8% (active),-61% (active),-46.9% (active),4.94% (active),28.8%,28.4%,-11.1% (active),-61.8% (active),-0.347% (active),-82.5% (active),-0.696% (active),98.5%,-13% (active),-17.7% (active)
COCCCNc1nc(NC(=O)c2ccc(F)cc2C)cc(-c2cccnc2)n1,109%,105%,91.7%,89.9%,87.6%,95.9%,104%,85.7%,112%,107%,95.6%,108%,91.1%,88.5%,111%,109%,99.1%,85.4%,96.5%,93.9%
CCOC(=O)C12CCCC1=CC(=O)CC2 (stereo unspecified),106%,131%,89.1%,99.9%,105%,94.8%,103%,102%,100%,106%,89.9%,111%,110%,85.3%,128%,106%,103%,110%,95.7%,94.6%
C=C1CCC2C3(C)COC(c4cccc(Cl)c4)OC3CCC2(C)C1/C=C/C1=CCOC1=O (stereo unspecified),59.1%,56.9%,86.5%,77.3%,69.4%,44.2%,35%,62.6%,52.1%,78.8%,85.6%,35.2%,87.2%,38.8%,88.3%,71.5%,70.6%,64.5%,48.4%,33.2%
NC(N)=Nc1ccc(S(=O)(=O)O)cc1,102%,111%,88.7%,90%,111%,99.1%,101%,86.9%,96.5%,103%,107%,110%,90.8%,94.6%,108%,93%,115%,–,108%,85.2%
CCOC(=O)c1c2c(n3ccc(NC(=O)CCN4CCOCC4)cc13)C(=O)c1ncccc1C2=O,33.9%,32.7%,52.7%,54.6%,41.5%,51%,42.3%,27.7%,15%,77.8%,30.9%,60.4%,24.2%,36%,47%,16.5%,21.5%,56.2%,19.3%,18.6%
CNCCCn1c2c(c3ccc([N+](=O)[O-])cc3c1=O)C(=O)c1cc(OC)cnc1-2,-27.5% (active),-19.2% (active),-26.5% (active),2.67% (active),-61.1% (active),2.02% (active),-98.8% (active),-77.1% (active),-89% (active),-67% (active),-43.9% (active),4.21% (active),-29.7% (active),-78.4% (active),-23.9% (active),-65.2% (active),-83.4% (active),–,-31.9% (active),-10.9% (active)
COc1ccc(C2Nc3ccccc3-n3cccc32)cc1 (stereo unspecified),92.9%,108%,105%,97.8%,98%,71.7%,93.1%,81.9%,97.3%,106%,92.7%,68.8%,97.4%,58.3%,100%,88%,89%,93.2%,104%,120%
CC/C(Cc1ccccc1)=C(\c1ccc(OCCN2CCCC2)cc1)c1ccc(OC(C)=O)cc1,60.5%,24.4%,57.8%,105%,57.2%,79.5%,69.6%,43.9%,48.2%,21%,104%,80.3%,83.4%,72.3%,88.7%,89.7%,86.6%,87.9%,88.1%,55.2%
CCN(CC)C12CCCCC1(C)C(C#N)(C#N)C(C#N)=C(N)O2 (stereo unspecified),106%,101%,92.1%,106%,103%,115%,116%,90.8%,98.9%,99.3%,112%,89.3%,97.5%,82.7%,93.2%,106%,91.8%,122%,–,108%
C=C1CCC2C3(C)COC(C)(C)OC3CCC2(C)C1C/C=C1/C(=O)OCC1OC(C)=O (stereo unspecified),33.8%,18.4%,58%,110%,36.7%,56.4%,56.9%,41.9%,8.63% (active),69.6%,49.2%,53.5%,33%,64.6%,68.7%,24.3%,19.3%,116%,–,-16.8% (active)
CCOC(=O)CC(=O)c1c(C)cc(C)cc1C,98.2%,87.7%,112%,96.2%,105%,103%,100%,96.9%,98.5%,118%,93.4%,105%,94.1%,92.9%,116%,83.7%,97%,96.8%,90.9%,78.7%
CS(=O)(=O)c1c(Nc2ccccc2)n[nH]c1N,101%,97.3%,114%,91.1%,105%,82.5%,101%,92.4%,89.8%,106%,113%,116%,95%,96.4%,90.2%,102%,105%,115%,91.1%,98.6%
O=C(Nc1ccc(Nc2cc(Nc3ccccc3)ncn2)cc1)Nc1cc(C(F)(F)F)ccc1F,70.9%,58.4%,57.1%,87.4%,64.2%,55.8%,82%,65.8%,63.6%,71.9%,82.8%,80.5%,78.5%,65.6%,89.5%,66.9%,74.4%,75.3%,71.7%,63.6%
CC(=O)C1=C(O)C=C2Oc3c(C(=O)/C=C/c4cc(C(F)(F)F)cc(C(F)(F)F)c4)c(O)c(C)c(O)c3[C@]2(C)C1=O,-73% (active),-42.4% (active),-28.3% (active),-17.5% (active),-48.1% (active),-8.91% (active),-93.9% (active),-64.8% (active),-85.4% (active),-72.4% (active),-49.7% (active),-33.9% (active),-34.1% (active),-31.4% (active),-32.5% (active),-75.7% (active),5.35% (active),-87.7% (active),-18.1% (active),-14.1% (active)
